Compound activity (PubChem BioAssay)
Shown are actives, neighbours in structure and some others; about 21% of the full set was active somewhere.
Cycloheximide cs = counter-screen for Shiga toxin inhibitors: cycloheximide protein synthesis inhibition. AID 2314. cell reporter, cycloheximide protein synthesis inhibition counterscreen. 12% of 300,000 active. max response, %; in the data active means max response mostly above about 13%, no sharp cut-off; inactive means mostly below about 14%; further: read at 38.3 µM for the half of the compounds with a filed dose; 0% is about no effect
HCMV antiviral = inhibitors of human cytomegalovirus; HFF cells, HCMV-luciferase reporter, 72 h; active compounds read low; activity change, negative = inhibition, % at 57.5 µM; 4.5% of 410,000 active; AID 1259415; in the data active means activity change below about -60%; inconclusive means no clear call, values can overlap the other calls; inactive means above about -39%; further: on the % scale 0 is the no-effect control and ±100 the full control effect
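Screen run at 2 compound doses on HFFs infected with reporter HCMV, MOI 1 PFU/cell. Luciferase activity from cell lysates at 72 h post infection gave inhibition relative to buffer-only and Salinomycin wells.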
HCV inh = blocks hepatitis C virus; AID 651820; Potency, µM (top dose mostly 41.8 µM), for inactives: top-dose activity change, negative = inhibition, hits mostly inhibitors; Huh7.5.1 HCVcc-Cre infection, luciferase reporter, 44 h; 3.4% of 340,000 active; further: potency means the concentration at half of the fitted maximal effect; on the % scale 0 is the no-effect control and ±100 the full control effect
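Luciferase read-out (15 sec integration) after a 15 min room-temperature substrate step quantifies HCVcc-Cre infection. Cells, 1,000 per well, had compound added 4 h post-plating, then virus at ~0.5 moi, and were cultured 44 h.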
Shiga toxin inh = blocks Shiga toxin action in Vero cells; Vero cells, Shiga toxin protein synthesis inhibition reporter; inhibition, % at 38.7 µM; 9.2% of 290,000 active; in the data active means inhibition mostly above about 28%, no sharp cut-off; inactive means mostly below about 43%; further: 0% is about no effect
Pf growth 48h = inhibits P. falciparum growth in the first generation, 48 h; P. falciparum luciferase growth in erythrocytes, 48 h; Potency, µM (series often up to 28.7 µM), for the others: at the top dose activity change, negative = inhibition, usual class: inhibitors; 5.9% of 310,000 active; further: potency means the concentration at half of the fitted maximal effect; on the % scale 0 is the no-effect control and ±100 the full control effect
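A one-generation exposure of luciferase-tagged malaria parasites in RPMI 1640/Albumax erythrocyte culture, 37 C and 5% CO2. Inhibition is inferred from decreased luminescence after adding detection reagent.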
Pf growth 96h = P. falciparum growth inhibition at 96 hour, primary screen for plastid delayed-death inhibitors | Potency, µM (titrated, usually from 28.7 µM), for the others: at the highest dose activity change, negative = inhibition, hits mostly inhibitors | 6.9% of 320,000 active | P. falciparum luciferase reporter growth, 96 h; further: potency means the concentration at half of the fitted maximal effect; on the % scale 0 is the no-effect control and ±100 the full control effect
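Luminescence readout: decreased luciferase signal marks inhibited growth of reporter-expressing P. falciparum in infected red cells (2% hematocrit, 0.05% parasitemia final), exposed to compound two generations (96 h, 37 C, 5% CO2).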
* = called active by the depositor; ? = inconclusive; / = no result given; [ ] = another dose, or the depositor's remark. Unless noted, the call rests on the fitted dose curve; in most records, active means well fitted inhibition curve with a large enough effect; inconclusive means small, poorly fitted or top-dose-only effect, or another doubt; inactive means no such curve, though single readings can be large or run the other way.

SMILES	Cycloheximide cs	HCMV antiviral	HCV inh	Shiga toxin inh	Pf growth 48h	Pf growth 96h
COc1ccc(CNC(=O)c2ccc(NC(=O)C3CCCO3)cc2)cc1 (centres undefined)	9	42	22%	26*	23%	23%
CC(CNC(=O)c1ccccc1[N+](=O)[O-])NC(=O)c1ccccc1[N+](=O)[O-] (centres undefined)	/	18	12%	/	/	/
O=Cc1c(-c2ccccc2)cc2oc3ccccc3cc1-2	40*	/	-3%	72*	/	172%
O=C(Nc1cccc(S(=O)(=O)N2CCCCC2)c1)C1CCCN1S(=O)(=O)c1ccccc1F (centres undefined)	/	-13	?	/	10µM*	?
Cc1ccc2ncccc2c1[N+](=O)[O-]	-2	-23	5%	-14	28%	125%
CCNc1cc(N2CCCC2)ccc1[N+](=O)[O-]	-2	-14	?	-15	15%	?
CSc1nc(N)nc(SCC(=O)c2ccccc2)c1C#N	19*	132	?	58	34%	107%
Clc1ccccc1OCCCCN1CCCCC1	-2	27	?	-6	21%	?
COc1ccc(C(=O)Nc2ccc(OCC(=O)N3CCOCC3)cc2)c(OC)c1OC	21*	57	16%	16	-6%	?
O=C(/C=C/c1ccc([N+](=O)[O-])cc1)NCc1ccco1	20	-31	-9%	27*	60%	?
O=C(NC(=S)Nc1ccccn1)c1ccccc1	40*	0	-18%	68*	285%	-7%
Cc1ccc2nc(C(F)(F)F)c(C#N)c(N)c2c1	-1	-107*	25µM*	1	12%	?
CC(=O)c1ccc(Sc2ccccc2)cc1	19	21	4%	13	33%	21%
COc1cc(CN2CCCC(N3CCN(c4ccccc4C)CC3)C2)ccc1O (centres undefined)	-1	16	?	5	8.3µM*	55%
O=C(Nc1ccc(OC(F)(F)F)cc1)c1cnc2n(c1=O)CCS2	16*	-7	2%	21	73%	37%
COc1ccc(OC)c(C2C3=C(N=C4SCC(=O)N42)c2ccccc2CC3)c1 (centres undefined)	1	12	?	-1	?	?
CC1CCCCC12NC(=O)N(CC(=O)NC(=O)Nc1ccc3c(c1)OCCO3)C2=O (centres undefined)	33*	128	2%	105*	105%	63%
O=C(COC(=O)/C=C/c1cccc(C(F)(F)F)c1)NCCN1C(=O)CSC1=O	/	-8	11%	/	-17%	-22%
COc1ccccc1C(=O)NCC(=O)NNC(=O)C1COc2ccccc2O1 (centres undefined)	/	-13	-1%	/	-8%	10%
COc1ccc(CC(=O)NNC(=O)c2cc(Cl)ccc2OC)cc1	/	-30	27%	/	0%	14%
Cc1c(OCC(=O)C(C)(C)C)ccc2c3c(c(=O)oc12)CCCC3	-1	24	-21%	/	?	?
O=C(N/N=C/C=C/c1ccccc1[N+](=O)[O-])c1ccncc1	-4	18	-1%	6	46%	46%
Cc1ccc(-c2csc(NC(=O)c3ccc(-c4ccccc4)cc3)n2)o1	48*	/	8.9µM*	96*	?	?
O=C(CSc1nc2nn(-c3ccccc3)c(=O)c-2c2n1CCCCC2)NCCCc1ccccc1	-1	-5	?	-14	9.3µM*	?
CCn1cc(CN2CCc3c([nH]c4ccccc34)C2c2cccc(OC)c2)c(C)n1 (centres undefined)	-2	23	-9%	11	12µM*	?
SMILES	Cycloheximide cs	HCMV antiviral	HCV inh	Shiga toxin inh	Pf growth 48h	Pf growth 96h
CCCCCCN1C2=NCCN2c2ccccc21	-3	-18	?	-21	15µM*	/
Cc1nc(SCC(=O)c2ccccc2)c(C#N)c(-c2ccco2)c1C(=O)NCc1ccco1	13	?	?	33	9.3µM*	?
O=C(/C=C/c1cccc([N+](=O)[O-])c1)c1ccc2c(c1)OCCO2	-1	-40	-28%	-6	-19%	?
Cc1cccc(N/C=C/C(=O)c2ccc(Cl)cc2)c1	35*	52	1%	88*	203%	429%
COc1ccc(-c2cc(-c3ccccc3)nc(SCC(=O)Nc3nccs3)c2C#N)cc1	2	0	-1%	20	18%	?
CC(C)(C)c1ccc(OCc2ccc(C(=O)NN)o2)cc1	71*	79	2%	116*	39%	80%
Cc1cc(C)cc(N(C)S(=O)(=O)c2nnc(NC(=O)COc3ccc(C)c(C)c3)s2)c1	/	25	/	/	/	/
CCN(CC)S(=O)(=O)c1ccc(Cl)c(C(=O)Nc2ccc(Cl)cc2[N+](=O)[O-])c1	-2	-3	?	-11	-17%	?
CCOC(=O)C1=CN(CC2CCCO2)C=C(C(=O)OCC)C1c1ccccc1C(F)(F)F (centres undefined)	-6	?	?	-6	8.3µM*	?
Cc1cc(C(=O)N/N=C/c2cccnc2)n[nH]1	2	10	2%	22	27%	26%
CC12CCC(C(=O)N3CCCCC3)(CC1=O)C2(C)C (centres undefined)	1	-9	21%	-6	25%	-12%
CC(=O)Nc1cc(C(=O)c2ccccc2)ccc1N1CCOCC1	-4	18	-4%	-7	7%	18%
O=C(CC(C(=O)O)C1CCCO1)NCc1ccccc1 (centres undefined)	-7	-101*	5%	-13	2%	17%
Cc1cc(Cn2nnc3ccccc32)c(O)c(C(C)(C)C)c1	/	-20	10µM*	/	12µM*	?
O=C(Nc1cccc(-n2cccn2)c1)C1CCCN(Cc2ccc(C#CCCO)cc2)C1 (centres undefined)	-4	-26	?	-4	10µM*	36%
O=C1OC(CN2CCOCC2)CN1N=Cc1ccc([N+](=O)[O-])o1 (centres undefined)	/	?	15%	/	13µM*	?
COc1cccc(Cn2cccc(NC(=O)Nc3ccccc3C)c2=O)c1	-4	-17	10µM*	-8	-1%	33%
CC(=O)c1cccc(NC(=O)CN2C(=O)CC(c3ccc(C)cc3C)=Nc3ccccc32)c1	/	30	/	/	/	/
COc1ccc(CN2CCN(C(C)C(=O)N(C)Cc3cccc(F)c3)CC2)cc1OC (centres undefined)	3	-102*	?	-2	-11%	?
